# Results reported in PubChem BioAssay (NCI).
# Compounds without any hit were thinned out: in the full panel of roughly 83,000, 20% have a hit.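 The endpoint reported here, percent growth, reads 100 for growth as untreated, 0 for no net growth and -100 for all cells dead.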 Values without a mark were called inactive. Activity calls are given as the source filed them. Rule for the calls: active = growth percent below 10; inactive = the rest.
# Tested on: MDA-MB-468 breast
# Assay: NCI-60 one-dose screen, 48 h (100 = growth as untreated, 0 = no growth, -100 = all killed)
# Conditions: 10 µM unless noted
row,Compound,growth
1,COc1ccc(CNC(=O)C(O)C(Cc2ccccc2)NC(=O)c2[nH]c3ccccc3c(=O)c2C)cc1OC (stereo not given),102%
2,Cc1csc(/N=C(N)/N=C(\N)c2cccs2)n1,120%
3,C=CC(=O)Nc1cccc(-c2nc(SC)nc(Nc3ccccc3OC)c2C#N)c1,18.2%
4,COC(=O)c1cncc(C(=O)Nc2ccc(-n3cnc4ccccc43)cc2)c1,101%
5,Cc1nc2ccccc2n1C(=O)C[C@@H]1NC(=S)NC1=O,95.7%
6,N=c1c2ccccc2nc2n1CCCCC2,103%
7,O=C(Cc1ccc(/C=C/C(=O)c2ncc[nH]2)cc1)Nc1ccc(Br)cc1,19.6%
8,O=C(O)c1ccc(-n2c(=O)n(-c3cccc(C(F)(F)F)c3)c(=O)c3cc(-c4ccc(F)cc4F)ccc32)cc1,-4.52% (active)
9,O=C(N/N=C/c1ccc([N+](=O)[O-])o1)c1[nH]c2ccc(Br)cc2c1-c1ccccc1,24.8%
10,Nc1c(C(=O)Nc2cccc3ncccc23)sc2nc3c(cc12)CN(Cc1ccccc1)CC3,31.4%
11,CC(C)(Sc1cc(C(C)(C)C)c(O)c(C(C)(C)C)c1)Sc1cc(C(C)(C)C)c(OC(=O)CCCC(=O)O)c(C(C)(C)C)c1,43.5%
12,Nc1ccc(S(=O)(=O)Nc2ccnn2-c2ccccc2)cc1,107%
13,CCOC(=O)N1CCN(S(=O)(=O)c2oc(-c3ccc(Cl)cc3)nc2C#N)CC1,86.5%
14,CS(=O)(=O)c1ccc(-c2[nH]c3ccc(F)cc3c2/C=N/NC(N)=S)cc1,8.01% (active)
15,CCc1ccc(Oc2cn[nH]c2-c2ccc(OCCc3ccc(F)cc3)cc2O)cc1,105%
16,Cn1cc(-c2nc(-c3c[nH]c4c(Cl)nccc34)cs2)c2ccccc21,8.74% (active)
17,COc1ccc(C(=O)/C=C/c2cc3c(c(OC)c2)OCC(=O)N3)cc1,42.3%
18,C=C(C)[C@@H]1CC[C@]2(C(=O)NC(COC(=O)C(Cl)Cl)(COC(=O)C(Cl)Cl)COC(=O)C(Cl)Cl)CC[C@]3(C)[C@H](CC[C@@H]4[C@@]5(C)CC[C@H](OC(C)=O)C(C)(C)[C@@H]5CC[C@]43C)[C@@H]12,61.7%
19,Oc1ccc(-c2[nH]c3ccccc3c2-c2nc3ccccc3o2)cc1,26.1%
20,COc1cc(C(=O)N2N=C(c3ccc(S(C)(=O)=O)cc3)CC2c2ccco2)cc(OC)c1OC (stereo not given),36.7%

row,Compound,growth
1,CC(C)(C)OC(=O)N1C/C(=C\c2ccccc2)C(=O)/C(=C/c2ccccc2)C1,112%
2,COc1ccc(/C=C/c2nc(Nc3ccc(Cl)cc3)c3ccccc3n2)cc1,28.1%
3,Cc1ccc(=O)n(-c2ccc(Br)cc2F)c1,102%
4,CN(C)CC(=O)Nc1nc(-c2cccc(NS(=O)(=O)c3cccc4c(N(C)C)cccc34)c2)cs1,62%
5,Nc1ccc(Cl)c([N+](=O)[O-])c1,98.5%
6,c1ccc(CCn2cccc2)nc1,114%
7,COc1ccc(-c2nsc3c2NC(=O)CC3c2ccc(F)cc2)cc1 (stereo not given),1.54% (active)
8,O=C(NNc1cnccn1)c1nc2cc(F)ccc2n2cccc12,-21.7% (active)
9,O=C(C[N+](=O)[O-])c1ccc(Cl)cc1,112%
10,CCN=C1C=CC(=C(c2ccc(N(C)C)cc2)c2ccc(N(C)C)cc2)c2ccccc21,-26.8% (active)
11,C=C1CC[C@@H]2[C@](C)(COC(C)=O)[C@H](OC(C)=O)CC[C@@]2(C)[C@@H]1CC(Nc1ccc(S(=O)(=O)NC(C)=O)cc1)C1=CCOC1=O (stereo not given in full),-53.9% (active)
12,O=C(Cc1ccccc1)c1ccc(O)c(Cl)c1,-1.16% (active)
13,Cn1ccnc1C(=O)/C=C/c1ccc(CC(=O)Nc2cc(F)c(F)c(F)c2)cc1,-23.4% (active)
14,Nc1cccc(-c2nc3sccn3c2-c2ccnc(NCCCNS(=O)(=O)c3cccc4ccccc34)n2)c1,18.2%
15,COc1cc2c(cc1OC)C(C)N(S(N)(=O)=O)CC2 (stereo not given),99.6%
16,Cc1ccc2oc(=O)cc(/C(=C3/C=CC=N3)c3ccc[nH]3)c2c1,3.2% (active)
17,CC(C)(O)c1cn(CCCCN2C(=O)C(=O)c3ccccc32)nn1,95%
18,O=C(CN1CCN(c2cc(=O)n(-c3ccccc3)c3ccccc23)CC1)Nc1nc(-c2ccccc2)cs1,13.3%
19,CCN1C(=O)N(CC)C2C1NN=c1s/c(=C\c3cccs3)c(=O)n12 (stereo not given),15.3%
20,CCN1CCN(c2nc(C)cc(NCc3cc(Nc4ccnc5cc(Cl)ccc45)ccc3F)n2)CC1,-23.1% (active)
